Test results taken from PubChem BioAssay.
Active and inactive are the calls of the source.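 The calls were made as follows, unless noted: active = compound raises insulin release from rat beta cells at 5 mM glucose, no numeric limit stated; inactive = the rest.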

Key:
[1] = Wnt pathway potentiators raising nuclear beta-catenin – imaging, WNT3A-conditioned medium, mouse C2C12, NPC library, primary screen (AID 1117326; in the data active = nuclear beta-catenin stimulation mostly above about 4.2%, no sharp cut-off; inactive = mostly below about 10%; also: reference of the scale not given here); settings: stronger effect = higher value
[2] = stimulators of insulin release from INS-1E, primary screen, cell-based, 5 mM glucose, NPC library (AID 1117329); settings: rat INS-1E insulin secretion, at 10 µM, stronger effect = higher value; also: reference of the scale not given here
[3] = growth inhibition of GSK3B-pretreated HCT116 cells – cell-based, CellTiter-Glo, 0.2 to 20 µM (AID 1117336;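 active = compounds lowering colon cancer cell viability after pretreatment blocking the GSK3B kinase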); settings: HCT116 viability after GSK3B inhibitor, at 20 µM, stronger effect = higher value
[4] = inhibition of endothelial tube formation, primary screen, imaging, VEGF stimulated, CD31 staining, tube area, NPC library (AID 1117340;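 active = compound that reduces growth-factor-driven endothelial tube area in a mixed cell culture, no cutoff stated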); settings: VEGF-stimulated ADSC/ECFC co-culture, at 10 µM, stronger effect = higher value
[5] = GLP1 release stimulators, primary, NCI-H716, NPC library (AID 1117341;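 active = compound raises GLP1 secretion from the human gut endocrine cells, with no numeric limit stated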; also: reference of the scale not given here); settings: NCI-H716 cells, at 10 µM, stronger effect = higher value
[6] = HCT116 colon cancer cell growth inhibition, primary screen, CellTiter-Glo luminescence, NPC library (AID 1117342;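 active = compounds that lower survival of HCT116 colon cancer cells in the luminescence readout, no numeric limit stated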); settings: at 20 µM (top of the series)
[7] = reduced SW480 viability measured with CellTiter-Glo, NPC library, primary (AID 1117343;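 active = compounds that lower viability of the colon cancer cells in the luminescence readout, with no numeric limit stated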); settings: CellTiter-Glo luminescence; at 20 µM (top of the series)
[8] = NPC library primary testing for decreased DLD-1 cell viability via CellTiter-Glo (AID 1117346;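 active = compounds that lower survival of DLD-1 colon cancer cells in the luminescence readout, no cutoff given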); settings: DLD-1 viability, CellTiter-Glo luminescence; at 20 µM (top of the series)
[9] = molecular target: 6-phosphogluconate dehydrogenase, decarboxylating (Homo sapiens) (UniProt P52209); experiment: inhibition of human phosphogluconate dehydrogenase – biochemical, recombinant enzyme, NADPH absorbance, primary screen (AID 1159550;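 active = at least 20% inhibition of 6-phosphogluconate dehydrogenase activity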); settings: recombinant 6PGD, NADPH absorbance 341 nm; at 10 µM; stronger effect = higher value
6-phosphogluconate dehydrogenase, decarboxylating (Homo sapiens), sequence (P52209 whole entry, looked up): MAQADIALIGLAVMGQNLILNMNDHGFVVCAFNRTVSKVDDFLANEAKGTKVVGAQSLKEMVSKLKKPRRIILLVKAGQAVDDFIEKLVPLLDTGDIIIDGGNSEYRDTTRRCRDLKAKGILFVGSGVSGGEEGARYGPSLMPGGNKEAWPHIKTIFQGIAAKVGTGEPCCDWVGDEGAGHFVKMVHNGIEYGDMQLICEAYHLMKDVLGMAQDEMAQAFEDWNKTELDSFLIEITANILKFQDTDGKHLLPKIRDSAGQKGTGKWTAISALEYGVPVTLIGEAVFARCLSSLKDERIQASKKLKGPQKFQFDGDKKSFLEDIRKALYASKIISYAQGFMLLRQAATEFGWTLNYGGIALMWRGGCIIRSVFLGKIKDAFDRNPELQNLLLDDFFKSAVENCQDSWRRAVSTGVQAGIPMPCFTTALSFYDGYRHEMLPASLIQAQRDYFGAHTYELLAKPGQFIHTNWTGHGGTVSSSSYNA

CN1CCC[C@@H]1CCO[C@](C)(c1ccccc1)c1ccc(Cl)cc1
active: tube area decrease [4] 55% | inhibition of viability [6] 78.8% | viability decrease (inhibition) [7] 113% | viability decrease (inhibition) [8] 86.8%
inactive: nuclear beta-catenin stimulation ([1]; at 10 µM) 7.8% | insulin secretion stimulation [2] 1.3% | viability decrease [3] 25.3% | GLP1 secretion stimulation [5] 10.3% | inhibition [9] 12.4%
2.3%: nuclear beta-catenin stimulation ([1]; stimulation, at 2 µM)

NS(=O)(=O)c1cc2c(cc1Cl)NC(C(Cl)Cl)NS2(=O)=O (stereo unspecified)
-0.1%: nuclear beta-catenin stimulation ([1]; stimulation, at 2 µM)
inactive: nuclear beta-catenin stimulation ([1]; at 10 µM) -0.1% | insulin secretion stimulation [2] 1.15% | viability decrease [3] 13.9% | tube area decrease [4] -20.1% | GLP1 secretion stimulation [5] 0.9% | inhibition of viability [6] -37.1% | viability decrease (inhibition) [7] -6.6% | viability decrease (inhibition) [8] 6.3% | inhibition [9] 17.4%

O=C(O)CSCC(=O)NC1CCSC1=O (stereo unspecified)
inactive: nuclear beta-catenin stimulation ([1]; at 10 µM) -0.4% | insulin secretion stimulation [2] -1.9% | viability decrease [3] -4% | tube area decrease [4] -2.7% | GLP1 secretion stimulation [5] -0.3% | inhibition of viability [6] 9% | viability decrease (inhibition) [7] 15.2% | viability decrease (inhibition) [8] -4.25%
1.1%: nuclear beta-catenin stimulation ([1]; stimulation, at 2 µM)

Cc1ccc(S(=O)(=O)NC(=O)NN2CC3CCCC3C2)cc1 (stereo unspecified)
active: insulin secretion stimulation [2] 42.6%
inactive: nuclear beta-catenin stimulation ([1]; at 10 µM) 0.7% | viability decrease [3] -5.85% | tube area decrease [4] -26.1% | GLP1 secretion stimulation [5] 0.8% | inhibition of viability [6] -22.6% | viability decrease (inhibition) [7] 22.3% | viability decrease (inhibition) [8] -0.5% | inhibition [9] 2.59%
1.2%: nuclear beta-catenin stimulation ([1]; stimulation, at 2 µM)

C[C@@H]1CN(c2c(F)c(F)c3c(=O)c(C(=O)O)cn(C4CC4)c3c2F)C[C@H](C)N1
inactive: nuclear beta-catenin stimulation ([1]; at 10 µM) -0.9% | insulin secretion stimulation [2] -0.9% | viability decrease [3] -4.4% | tube area decrease [4] -17.5% | GLP1 secretion stimulation [5] -0.3% | inhibition of viability [6] 4.9% | viability decrease (inhibition) [7] 24.4% | viability decrease (inhibition) [8] -6.7%
1.1%: nuclear beta-catenin stimulation ([1]; stimulation, at 2 µM)

CC(=O)O[C@]1(C(C)=O)CC[C@H]2[C@@H]3C=C(Cl)C4=CC(=O)CC[C@]4(C)[C@H]3CC[C@@]21C
inactive: nuclear beta-catenin stimulation ([1]; at 10 µM) 1.1% | insulin secretion stimulation [2] 0% | tube area decrease [4] 22.4% | GLP1 secretion stimulation [5] 1.3% | viability decrease (inhibition) [8] 7.1% | inhibition [9] -12%
-0.3%: nuclear beta-catenin stimulation ([1]; stimulation, at 2 µM)
active: viability decrease [3] 56.2% | inhibition of viability [6] 52.6% | viability decrease (inhibition) [7] 57.1%

Cc1nc(-c2ccc(OCC(C)C)c(C#N)c2)sc1C(=O)O
inactive: nuclear beta-catenin stimulation ([1]; at 10 µM) 1.3% | insulin secretion stimulation [2] 3.8% | viability decrease [3] 25.8% | tube area decrease [4] -47.3% | GLP1 secretion stimulation [5] 4.1% | inhibition of viability [6] 25.4% | viability decrease (inhibition) [8] 28.7%
active: viability decrease (inhibition) [7] 57.5%
0.4%: nuclear beta-catenin stimulation ([1]; stimulation, at 2 µM)

C/C=C1\[C@H]2C=C(C)C[C@]1(N)c1ccc(=O)[nH]c1C2
-0.8%: nuclear beta-catenin stimulation ([1]; stimulation, at 2 µM)
inactive: nuclear beta-catenin stimulation ([1]; at 10 µM) -0.8% | insulin secretion stimulation [2] 1.5% | viability decrease [3] 10.5% | tube area decrease [4] 0.1% | GLP1 secretion stimulation [5] 3.9% | inhibition of viability [6] 3.1% | viability decrease (inhibition) [7] -14.7% | viability decrease (inhibition) [8] 0.1%

Oc1cc(O)c2c(c1)O[C@H](c1ccc(O)c(O)c1)[C@H](O)C2
1.2%: nuclear beta-catenin stimulation ([1]; stimulation, at 2 µM)
inactive: nuclear beta-catenin stimulation ([1]; at 10 µM) -1.4% | insulin secretion stimulation [2] -0.7% | viability decrease [3] 14.4% | tube area decrease [4] -6.6% | GLP1 secretion stimulation [5] -3.1% | inhibition of viability [6] 1.73% | viability decrease (inhibition) [7] -72.1% | viability decrease (inhibition) [8] -2% | inhibition [9] -5.84%

CCCCCCCCNC(C)C(O)c1ccc(SC(C)C)cc1 (stereo unspecified)
active: viability decrease [3] 101% | tube area decrease [4] 45.2% | GLP1 secretion stimulation [5] 38.4% | inhibition of viability [6] 102% | viability decrease (inhibition) [7] 142% | viability decrease (inhibition) [8] 103%
inactive: nuclear beta-catenin stimulation ([1]; at 10 µM) -5.4% | insulin secretion stimulation [2] -0.1% | inhibition [9] 12%
1.4%: nuclear beta-catenin stimulation ([1]; stimulation, at 2 µM)

NC(=NCCCCCCN=C(N)/N=C(\N)Nc1ccc(Cl)cc1)/N=C(\N)Nc1ccc(Cl)cc1
active: nuclear beta-catenin stimulation ([1]; at 10 µM) -2.3% | insulin secretion stimulation [2] 36.6% | viability decrease [3] 120% | tube area decrease [4] 111% | GLP1 secretion stimulation [5] 161% | inhibition of viability [6] 125% | viability decrease (inhibition) [7] 166% | viability decrease (inhibition) [8] 101%
inactive: inhibition [9] -5.13%
45.4%: nuclear beta-catenin stimulation ([1]; stimulation, at 2 µM)

NC(N)=NCCN1CCCCCCC1
inactive: nuclear beta-catenin stimulation ([1]; at 10 µM) 0.1% | insulin secretion stimulation [2] -1.2% | viability decrease [3] 1.25% | tube area decrease [4] 3.7% | GLP1 secretion stimulation [5] -0.1% | inhibition of viability [6] 30% | viability decrease (inhibition) [7] -11.2% | viability decrease (inhibition) [8] 23.4% | inhibition [9] 10.5%
-0.3%: nuclear beta-catenin stimulation ([1]; stimulation, at 2 µM)

COc1cc(C(=O)NCc2ccc(OCCN(C)C)cc2)cc(OC)c1OC
5.8%: nuclear beta-catenin stimulation ([1]; stimulation, at 2 µM)
inactive: nuclear beta-catenin stimulation ([1]; at 10 µM) 9.2% | insulin secretion stimulation [2] 2.5% | viability decrease [3] 19.5% | tube area decrease [4] 16.6% | GLP1 secretion stimulation [5] -2.4% | inhibition of viability [6] -8.75% | viability decrease (inhibition) [7] -11.4% | viability decrease (inhibition) [8] -8.9% | inhibition [9] 10.5%

Cc1cccc(N(C)C(=S)Oc2ccc3ccccc3c2)c1
1.3%: nuclear beta-catenin stimulation ([1]; stimulation, at 2 µM)
inactive: nuclear beta-catenin stimulation ([1]; at 10 µM) -0.1% | insulin secretion stimulation [2] 0.4% | tube area decrease [4] -39% | GLP1 secretion stimulation [5] -2.7% | viability decrease (inhibition) [7] 35.1% | inhibition [9] 6.26%
active: viability decrease [3] 50% | inhibition of viability [6] 58.6% | viability decrease (inhibition) [8] 56.8%

O=C(O)[C@@H](O)[C@H](O)[C@H](O)[C@@H](O)C(=O)O
inactive: nuclear beta-catenin stimulation ([1]; at 10 µM) -1.3% | insulin secretion stimulation [2] 3.6% | viability decrease [3] -8.4% | tube area decrease [4] 23.5% | GLP1 secretion stimulation [5] -1.9% | inhibition of viability [6] 1.7% | viability decrease (inhibition) [8] -6.1% | inhibition [9] 3.91%
active: viability decrease (inhibition) [7] 57.2%
-0.3%: nuclear beta-catenin stimulation ([1]; stimulation, at 2 µM)
